This is part of a sample that, as a whole, favours compounds with a hit. Of some 83,000 tested, about 20% had one in any assay.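 Each cell line was grown in a 96-well plate and treated with one concentration of compound for 48 hours. Values below 10 were considered active.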 A number with no mark means an inactive call. Activity calls are given as the source filed them.

Among the test systems are SK-MEL-2 melanoma; EKVX NSCLC; SN12C renal; UO-31 renal; TK-10 renal; ACHN renal; CAKI-1 renal; A498 renal; CCRF-CEM leukemia; SR leukemia; RPMI-8226 leukemia; OVCAR-8 ovarian; OVCAR-5 ovarian; OVCAR-4 ovarian; SK-OV-3 ovarian; IGROV1 ovarian; OVCAR-3 ovarian; HS 578T breast; NCI/ADR-RES ovarian; MOLT-4 leukemia.
What all share (experiment): NCI-60 one-dose screen, 48 h (100 = growth as untreated, 0 = no growth, -100 = all killed)
What all share (conditions): 10 µM unless noted

For `C[C@@H]1CC2C3CCC4=CC(=O)C=C[C@]4(C)[C@@]3(Cl)[C@@H](O)C[C@]2(C)[C@@]1(OC(=O)c1ccco1)C(=O)CCl` (stereo partly drawn), the growth with SK-MEL-2 melanoma is 76.6%; in the experiment with EKVX NSCLC it was 61.5%; with SN12C renal, 35.4%; in the experiment on UO-31 renal it was 30.5%; in the experiment with TK-10 renal it was 95.6%; in the experiment on ACHN renal, 82.4%. In addition, the growth in the experiment with CAKI-1 renal is 62.2%; in the experiment on A498 renal, 99%; with CCRF-CEM leukemia, 30%; in the experiment with SR leukemia, 54.6%; with RPMI-8226 leukemia, 55.9%; in the experiment with OVCAR-8 ovarian, 53%. Moreover, the growth is 83.1% in the experiment with OVCAR-5 ovarian; 67.7% in the experiment with OVCAR-4 ovarian; 54.1% in the experiment with SK-OV-3 ovarian; 76.3% with IGROV1 ovarian; 89.3% with OVCAR-3 ovarian; 67.2% with HS 578T breast. The growth in the experiment on NCI/ADR-RES ovarian was 39.9%.

For the compound `CC(C)[C@@H]1C=C2CC[C@H]3[C@](C)(CN)CCC[C@]3(C)[C@H]2CC1`, the growth was 81.7% in the experiment with SK-MEL-2 melanoma; 65.6% with EKVX NSCLC; 93% with SN12C renal; 68.3% in the experiment with UO-31 renal; 90.8% in the experiment on TK-10 renal; 80.5% in the experiment with ACHN renal. The growth in the experiment with CAKI-1 renal was 78.7%; with A498 renal it was 66.6%; with CCRF-CEM leukemia, 71%; in the experiment on MOLT-4 leukemia, 49.4%; with RPMI-8226 leukemia it was 20.7%; in the experiment with OVCAR-8 ovarian, 82.3%. In addition, the growth with OVCAR-4 ovarian is 77.3%; in the experiment with SK-OV-3 ovarian, 113%; in the experiment with IGROV1 ovarian, 92.2%; in the experiment with OVCAR-3 ovarian, 44.4%; in the experiment on HS 578T breast it was 74.6%; in the experiment with NCI/ADR-RES ovarian, 106%.

For `CCN(CCC#N)c1ccccc1`, the growth in the experiment with SK-MEL-2 melanoma was 106%; in the experiment on EKVX NSCLC it was 101%; with SN12C renal, 90.8%; in the experiment on UO-31 renal it was 89.1%; in the experiment with TK-10 renal, 117%; in the experiment on ACHN renal, 112%. Further, the growth in the experiment with CAKI-1 renal is 97.7%; with A498 renal, 130%; in the experiment with CCRF-CEM leukemia, 93.6%; in the experiment on SR leukemia, 96.4%; in the experiment with RPMI-8226 leukemia it was 98%; in the experiment with OVCAR-8 ovarian, 103%. In addition, the growth was 102% in the experiment on OVCAR-5 ovarian; 100% in the experiment with OVCAR-4 ovarian; 114% in the experiment on SK-OV-3 ovarian; 115% in the experiment with IGROV1 ovarian; 113% in the experiment on OVCAR-3 ovarian; 91.8% in the experiment on HS 578T breast. For the same compound, in the experiment with NCI/ADR-RES ovarian, the growth was 105%.

Turning to `CN(C)CCCn1c(=O)c2cc([N+](=O)[O-])ccc2c2cnc3[nH]ccc3c21`, the growth in the experiment on SK-MEL-2 melanoma is 53.7%; in the experiment on EKVX NSCLC, 62.2%; with SN12C renal, 47%; in the experiment on UO-31 renal, 33.1%; in the experiment with TK-10 renal, 50.5%; in the experiment with ACHN renal it was 27.9%. Moreover, the growth was 79.5% in the experiment on CAKI-1 renal; 39.5% in the experiment on A498 renal; -26.4% (active) with CCRF-CEM leukemia; -27.6% (active) with SR leukemia; 45.4% in the experiment on RPMI-8226 leukemia; 35.1% with OVCAR-8 ovarian. For the same compound, the growth was 73.1% in the experiment with OVCAR-5 ovarian; 61% with OVCAR-4 ovarian; 63.8% with SK-OV-3 ovarian; 54.9% with IGROV1 ovarian; 68.2% in the experiment with OVCAR-3 ovarian; 75.3% in the experiment with HS 578T breast. Further, in the experiment on NCI/ADR-RES ovarian, the growth was 51.7%.

On to `COc1ccc(C(=O)N2N=C(c3ccc(F)cc3)CC2c2cn(-c3ccccc3)nc2-c2ccccc2)cc1` (stereo not drawn), for which the growth is 75.1% with SK-MEL-2 melanoma; 70.9% in the experiment on EKVX NSCLC; 63% with SN12C renal; 68.1% in the experiment on UO-31 renal; 80.2% with TK-10 renal; 86.5% with ACHN renal. In addition, the growth with CAKI-1 renal was 63.2%; in the experiment on A498 renal, 93.2%; in the experiment with CCRF-CEM leukemia it was 57.1%; in the experiment on MOLT-4 leukemia, 42.2%; with RPMI-8226 leukemia, 62%; in the experiment with OVCAR-8 ovarian it was 39.4%. Further, the growth with OVCAR-5 ovarian was 95.6%; in the experiment on OVCAR-4 ovarian it was 68.2%; with SK-OV-3 ovarian, 62%; in the experiment on IGROV1 ovarian, 85%; in the experiment on OVCAR-3 ovarian, 45.8%; in the experiment on HS 578T breast, 83.7%. Also, in the experiment with NCI/ADR-RES ovarian, the growth was 34.9%.

As to `O=[N+]([O-])c1ccc(SSc2ccc([N+](=O)[O-])cc2Cl)c(Cl)c1`, the growth in the experiment on SK-MEL-2 melanoma is 104%; in the experiment on EKVX NSCLC, 87.9%; in the experiment with SN12C renal, 93.4%; in the experiment on UO-31 renal, 64.7%; with TK-10 renal, 105%; in the experiment on ACHN renal, 97.7%. The growth in the experiment on CAKI-1 renal was 87.7%; in the experiment on A498 renal, 22.7%; in the experiment on CCRF-CEM leukemia, 98.9%; with SR leukemia, 84.5%; in the experiment with RPMI-8226 leukemia it was 80%; with OVCAR-8 ovarian, 100%. Also, the growth was 126% in the experiment with OVCAR-5 ovarian; 83% with OVCAR-4 ovarian; 104% with SK-OV-3 ovarian; 69.6% in the experiment with IGROV1 ovarian; 101% with OVCAR-3 ovarian; 90.5% in the experiment with HS 578T breast.

For `COc1cc(OC)c2sc(-c3ccc(-n4cncc4-c4ccc(OC)c(N)c4)cc3)nc2c1`, the growth with SK-MEL-2 melanoma was 99.6%; with EKVX NSCLC it was 64.5%; in the experiment on SN12C renal, 87%; in the experiment with UO-31 renal it was 60.6%; in the experiment on TK-10 renal it was 82.8%; in the experiment on ACHN renal it was 90.4%. Further, the growth with CAKI-1 renal was 60.9%; in the experiment with A498 renal, 77.8%; in the experiment with CCRF-CEM leukemia, 59.2%; in the experiment with SR leukemia, 73.8%; with RPMI-8226 leukemia it was 51.8%; with OVCAR-8 ovarian, 84.3%. Further, the growth in the experiment with OVCAR-5 ovarian is 101%; in the experiment on OVCAR-4 ovarian, 78%; in the experiment with SK-OV-3 ovarian it was 123%; in the experiment on IGROV1 ovarian, 98.2%; in the experiment on OVCAR-3 ovarian, 77.4%; with HS 578T breast, 94.1%. For the same compound, in the experiment with NCI/ADR-RES ovarian, the growth is 77.4%.

In the case of `CC(C)(C)c1ccc(C(=O)Nc2sc3cc(O)ccc3c2C(N)=O)cc1`, the growth in the experiment on SK-MEL-2 melanoma was 114%; in the experiment with EKVX NSCLC it was 94.6%; in the experiment on SN12C renal, 78%; with UO-31 renal it was 65.6%; in the experiment with TK-10 renal, 133%; in the experiment on ACHN renal, 74.1%. Moreover, the growth is 77.3% in the experiment on CAKI-1 renal; 107% with A498 renal; 50% in the experiment with CCRF-CEM leukemia; 33.7% with SR leukemia; 5.05% (active) in the experiment on RPMI-8226 leukemia; 81.2% in the experiment with OVCAR-8 ovarian. Besides, the growth with OVCAR-5 ovarian is 99.3%; in the experiment with OVCAR-4 ovarian, 72.1%; in the experiment on SK-OV-3 ovarian, 115%; in the experiment on OVCAR-3 ovarian it was 90.8%; in the experiment on HS 578T breast it was 96.1%; in the experiment with NCI/ADR-RES ovarian, 71.7%.

On to `Nc1c(N)c2ccccc2c2ccccc12`, for which the growth was 106% in the experiment with SK-MEL-2 melanoma; 92.6% in the experiment on EKVX NSCLC; 99.5% in the experiment with SN12C renal; 69.1% in the experiment on UO-31 renal; 119% in the experiment with TK-10 renal; 111% in the experiment with ACHN renal. Besides, the growth in the experiment with CAKI-1 renal is 89%; with A498 renal, 113%; in the experiment on CCRF-CEM leukemia, 104%; with SR leukemia, 94.1%; in the experiment on RPMI-8226 leukemia, 94.8%; in the experiment with OVCAR-8 ovarian, 99.1%. Also, the growth with OVCAR-5 ovarian is 107%; in the experiment on OVCAR-4 ovarian, 96.5%; in the experiment on SK-OV-3 ovarian, 102%; with IGROV1 ovarian, 117%; with OVCAR-3 ovarian, 116%; with HS 578T breast, 104%. The growth in the experiment with NCI/ADR-RES ovarian is 101%.

The values are drawn from PubChem BioAssay (NCI).
